Assay results as given in ChEMBL document CHEMBL3433997, “St. Jude Leishmania screening dataset” (2016).

Columns and labels:
Type in all cases: functional
[1] = target: Solute carrier family 2, facilitated glucose transporter member 1 (Homo sapiens) (UniProt P11166); experiment: ST_JUDE_LEISH: Cytotoxicity at 2uM final concentration against transgenic Leishmania Mexicana promastigotes LmGLUT1 that are glucose transport deficient and complemented with the human glucose transporter GLUT1. Activity is measured by DNA content using SYBR green in vitro
[2] = target: Hexose transporter 1 (Plasmodium falciparum) (UniProt O97467); experiment: ST_JUDE_LEISH: Cytotoxicity at 2uM final concentration against transgenic Leishmania Mexicana promastigotes LmPfHT that are glucose transport deficient and complemented with the Plasmodium falciparum hexose transporter. Activity is measured by DNA content using SYBR green in vitro
[3] = target: Glucose transporter (Leishmania mexicana) (UniProt O61059); experiment: ST_JUDE_LEISH: Cytotoxicity at 2uM final concentration against transgenic Leishmania Mexicana promastigotes LmGT2 that are glucose transport deficient and complemented with the L. Mexicana glucose transporter 2. Activity is measured by DNA content using SYBR green in vitro

Solute carrier family 2, facilitated glucose transporter member 1 (Homo sapiens), sequence (P11166 whole entry): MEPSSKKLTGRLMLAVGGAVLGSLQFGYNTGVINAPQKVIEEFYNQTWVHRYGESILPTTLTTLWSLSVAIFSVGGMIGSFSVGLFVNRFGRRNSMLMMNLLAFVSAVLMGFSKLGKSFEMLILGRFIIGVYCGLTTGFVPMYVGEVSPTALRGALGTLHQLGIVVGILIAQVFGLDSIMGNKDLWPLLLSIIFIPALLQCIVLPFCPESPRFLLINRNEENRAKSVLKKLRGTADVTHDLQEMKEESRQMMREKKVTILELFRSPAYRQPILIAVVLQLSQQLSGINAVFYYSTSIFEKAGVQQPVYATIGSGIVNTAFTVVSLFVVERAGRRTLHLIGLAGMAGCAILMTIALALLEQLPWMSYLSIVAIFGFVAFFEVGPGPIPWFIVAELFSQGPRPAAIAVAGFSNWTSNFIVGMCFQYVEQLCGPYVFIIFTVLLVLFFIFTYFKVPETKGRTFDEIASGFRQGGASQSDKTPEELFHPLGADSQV

Row | Structure (SMILES) | inhibition [1] [%] | inhibition [2] [%] | inhibition [3] [%]
1 | Cc1cc(C(F)(F)F)n2nc(C(=O)N(Cc3cncn3Cc3cccc(F)c3)CC3CC3)cc2n1 | -0.1 | -0.07 | 2.14
2 | COc1ccc(C(=O)N2CCN(c3ccc([N+](=O)[O-])c(NC4CC4)c3)CC2)cc1Br | 14.4 | 14.1 | 12.6
3 | Cc1cc(C(=O)Nc2ccc(-c3nc4ccccc4[nH]3)cc2)ccc1[N+](=O)[O-] | 3.49 | 1.97 | -1.54
4 | O=C(NC1CCCCN(Cc2ccccc2O)C1)c1cc(F)cc(F)c1 (stereo unspecified) | 4.28 | 5.08 | 3.51
5 | CCc1nc2c(cnn2CC)c(NC2CCOCC2)c1CNC(=O)N1CCOCC1 | 3.81 | -1.12 | -0.36
6 | CCOc1cc(C)ccc1C1CCN(CCCCNC(=O)c2ccc(NC(=O)c3cc(Cl)cc(Cl)c3)cc2)CC1 | 2.78 | 0.36 | 1.02
7 | CN(c1ccccc1)c1ccnc(NC(=N)Nc2ccc(Cl)cc2)n1 | 5.16 | 5.4 | 5.1
8 | COc1ccccc1CCNc1nc(C)cc(NCCC(=O)NCCOc2ccccc2)n1 | 5.24 | 7.33 | 2.01
9 | Cc1[nH]c(C)c(-c2ccc(-c3ccccc3C(F)(F)F)nc2)c(=O)c1Br | 2.64 | 3.67 | 0.55
10 | Cc1cccc(C)c1CNc1ccnc2cc(Br)ccc12 | 9.73 | 8.34 | 5.92
11 | N/C(=N\c1cccc(Cc2ccccc2)n1)NCc1ccccc1 | 2.04 | -1.19 | 3.21
12 | Cc1[nH]c(C)c(-c2ccc(OCc3ccc(F)cc3)cc2)c(=O)c1Cl | -0.65 | -0.27 | -1.77
13 | O=C(Nc1ccc(-c2ccccc2)c(OCCN2CCNCC2)c1)c1ccc(-c2ccc(Cl)cc2)cc1 | 3.89 | 5.96 | 3.11
14 | CO/C(=C\C=C\c1cc2cc(Cl)c(Cl)cc2[nH]1)C(=O)Nc1ccc(NCCN(C)C)nc1 | 6.97 | 6.98 | 2.42
15 | CNC(=O)c1ccccc1Nc1cc(Nc2cc(OC)ccn2)ncc1Cl | 5.77 | 7.66 | 6.6
16 | CN(C)c1ccc(/N=C2/N/C(=N/c3ccc(N(C)C)cc3)c3ccccc32)cc1 | 4.81 | 6.38 | 3.25
17 | O=C(NCC1CCN(CCN2CCC(c3cn(CCO)c4ccccc34)CC2)CC1)c1ccc(-c2ccc(C(F)(F)F)cc2)cc1 | 4.27 | 5.41 | 3.71
18 | O=C(Cc1c[nH]cn1)Nc1cccc(-c2ccc(-c3nc4cc(C(F)(F)F)ccc4[nH]3)s2)c1 | -5.22 | -3.59 | -0.81
19 | COc1ccc(CNc2nc(NCCc3ccccc3)c3cc(OC)c(OC)cc3n2)cc1OC | 3.4 | 3.46 | 2.54
20 | N=C(N)NN=CC(=O)Nc1ccc(C(F)(F)F)cc1 | -0.81 | -0.97 | 3.39
21 | Clc1ccc(-c2cc(-c3csc(NCCN4CCCCC4)n3)on2)cc1 | 6.93 | 7.19 | 5.8
22 | CCOc1cc2c(cc1S(=O)(=O)c1ccc(COc3ccc(C(F)(F)F)cc3)cc1)CCN(C)CC2 | 1.72 | 3.79 | 1.18
23 | CCc1cn2c3c(cc(C(=O)N[C@@H](Cc4ccccc4)[C@H](O)CNC4CCCCC4)cc13)N(C)S(=O)(=O)C2 | 2.09 | 2.23 | 2.69
24 | O=S(=O)(Nc1cc2c(cc1O)CCN(C1CCC1)CC2)c1ccc(Oc2ccc(F)cc2)cc1 | 2.05 | 1.02 | 0.51

Row | Structure (SMILES) | inhibition [1] [%] | inhibition [2] [%] | inhibition [3] [%]
25 | O=[N+]([O-])c1cccc(Nc2cncc(-c3ccc(CO)cc3)c2)c1 | 2.04 | 0.66 | 0.83
26 | Cc1nc2ccc3ccc(CNc4ccc(C(=O)N[C@@H](CCC(=O)O)C(=O)N[C@@H](Cc5cccs5)C(=O)O)c(F)c4)cc3c2c(=O)[nH]1 | 6.55 | 7.51 | 6.36
27 | COc1ccccc1N=C1SC(=Cc2cn(CC(=O)N3CCCc4ccccc43)c3ccccc23)C(=O)N1C1CCCCC1 | 2.84 | 0.47 | -1.37
28 | CC1(C)NC(N)=NC(=N)N1OCCCOc1cccc(Cl)c1 | 3.04 | 5.38 | 2.82
29 | COc1ccc2ncc(F)c(CCN3CCC(NCc4cc(OC)c5c(c4)OCCO5)CC3)c2n1 | 7.06 | 6.92 | 1.31
30 | COc1ccc(Cc2c(Cl)nc3nc(N)nc(N)c3c2C)cc1 | 7.37 | 7.06 | 8.71
31 | CCOc1c(OC)ccc2c1CCN(CCN1CCC(NC(=O)c3ccc(-c4cccc(C(F)(F)F)c4C(F)(F)F)cc3)CC1)C2 | 1.91 | 1.96 | 1.39
32 | Fc1ccc(Nc2ccnc3cc(-c4ccc(CN5CCOCC5)o4)ccc23)c(Cl)c1 | 9.15 | 8.02 | 7.49
33 | NC1CCCN(Cc2cccc(-c3cccc(-c4nc5ccccc5[nH]4)c3)c2)C1 (stereo unspecified) | 8.27 | 6.48 | 5.75
34 | Cc1cccc(C)c1CNc1ccnc2ccccc12 | 1.11 | 2.91 | 6.9
35 | N#Cc1ccc(N2CCN(C(=O)c3cccc(-c4noc(C(F)(F)F)n4)c3)CC2)nc1 | 0.27 | 0.91 | -0.23
36 | COc1c(C2CCN(CCCCNC(=O)c3ccc(-c4ccc(Cl)cc4)cc3)CC2)ccc2c1C(C)(C)CCC2(C)C | -1.1 | -1.15 | -2.13
37 | CCCC1N=C(N)N=C(N)N1c1ccc(OC)cc1 (stereo unspecified) | 1.53 | -0.34 | 1.56
38 | O=C(NC12CC3CC(CC(C3)C1)C2)C(=O)c1c[nH]c2ccccc12 | 3.4 | 3.09 | 1.4
39 | Oc1c(CN2CCCC(C(F)(F)F)C2)cc(Cl)c2ccccc12 (stereo unspecified) | 1.85 | 2.27 | 3.06
40 | CNC(=O)C(NC(=O)c1ccccc1C(=O)OC)c1ccccc1 (stereo unspecified) | 1.77 | 0.32 | -2.13
41 | CN(C)c1ccc(C=Cc2ccc3ccccc3n2)c(Cl)c1 | 91.5 | 83.8 | 85.2
42 | N#Cc1ccc2c(c1)CCN(CCC1CCC(NC(=O)Nc3ccnc4ccccc34)CC1)C2 (stereo unspecified) | 4.82 | 3.39 | 1.75
43 | O=C(N[C@@H](Cc1ccccc1)C(=O)NC1CCCCC1)c1ccc(O)c(-c2ccc(Cl)c(Cl)c2)c1 | -0.99 | 0.22 | -0.73
44 | CCCc1c(Cl)cc(CNCCCNc2nc3ccncc3[nH]2)cc1Cl | 1.35 | 3.89 | 1.39
45 | CCOC(=O)c1cn(CC)c2cc(N(C)CCc3ccc(OC)c(OC)c3)c(F)cc2c1=O | 2.15 | 1.21 | 1.68
46 | CCOc1c(Br)cc(Br)cc1CNCCCCNc1nc2ccccc2[nH]1 | 3.08 | 2.4 | 3.2
47 | CC(C)c1ccc(NC(=O)NC2CCN(CCCCCNC(=O)/C=C/c3ccc(Cl)c(Cl)c3)CC2)cc1 | -0.71 | -0.91 | -0.17
48 | CC(C)c1nc(N2CCN(C(=S)NCc3ccccc3)CC2)c(C#N)c2c1COC(C)(C)C2 | -0.1 | 0.47 | 0.22

Row | Structure (SMILES) | inhibition [1] [%] | inhibition [2] [%] | inhibition [3] [%]
49 | Nc1c(Cl)cc(C(O)CNCCCCCCOCCc2ccc(CO)s2)cc1Cl (stereo unspecified) | 2.77 | 1.49 | 2.21
50 | Cc1[nH]c(C)c(-c2cc3ccccc3o2)c(=O)c1Cl | 0.9 | 1.79 | 0.5
51 | Cc1cc(NCc2ccccc2)nc(NCc2ccccc2)n1 | 11.8 | 5.78 | 4.43
52 | CC(CN(C)C)C(=O)Nc1cccc(-c2ccc(-c3nc4ccccc4[nH]3)s2)c1 (stereo unspecified) | 9.63 | 9.45 | 3.78
53 | O=C(Nc1nc2cc(S(=O)(=O)NCc3ccc(Cl)c(Cl)c3)ccc2n1CCCn1ccnc1)c1ccc(Cl)cc1 | 6.51 | 4.45 | 4.53
54 | Clc1ccc2nc(-c3cccnc3)[nH]c2c1 | 6.05 | 8.47 | 6.56
55 | CC(=O)Nc1sc(C)c(C)c1CN1CCc2ccccc2C1 | -0.17 | 0.49 | -1.3
56 | COc1ccc(C2CCN(C#N)C2)cc1OC1CCCC1 (stereo unspecified) | 17 | 17.2 | 11.1
57 | O=C1Nc2cccc3c2C1(CCCCCN1CCC(c2c[nH]c4ccncc24)CC1)CCC3 (stereo unspecified) | 1 | 2.45 | -0.95
58 | CC(C)Cc1ccc(N2CCN(CCCCNC(=O)c3ccc(NC(=O)c4cc(C(F)(F)F)cc(C(F)(F)F)c4)cc3)CC2)cc1 | 0.41 | 1.08 | -0.64
59 | COc1ccc(CNCc2cccc(-c3ccc(-c4nc5cc(C(F)(F)F)ccc5[nH]4)cc3)c2)cc1 | 7.79 | 6.65 | 6
60 | CCCCOC(=O)NCCCC[C@H](NC(=O)OC(C)(C)C)C(=O)N[C@H](C(=O)OC(c1ccccc1)c1ccccc1)[C@H]1O[C@@H](n2ccc(=O)[nH]c2=O)[C@@H]2OC(C)(C)O[C@@H]21 | 0.88 | 0.71 | 0.44
61 | O=c1cc(NCCC(CNCc2ccc(Br)o2)NCc2cc(Br)cc(Br)c2)[nH]c2ccccc12 (stereo unspecified) | 8.13 | 8.45 | 6.87
62 | N=C(NCCc1c[nH]c2ccccc12)NCc1ccccc1Cl | -1.93 | -1.07 | -1.16
63 | N=C(N)Nc1nc(-c2cccc(NC(=O)NCC(c3ccccc3)c3ccccc3)c2)cs1 | 0.2 | 2.14 | 0.5
64 | CCN(CC)CCN(Cc1ccc(-c2ccc(C(F)(F)F)cc2)cc1)C(=O)Cn1c(CCc2ccc(F)c(F)c2)nc(=O)c2ccccc21 | 1.89 | 0.22 | 1.08
65 | O=C1CCCN1CCCNCc1ccc(-c2ccc(-c3nc4cc(F)ccc4[nH]3)s2)cc1 | 2.19 | 1.67 | 6.85
66 | CC(=O)Nc1ccc(CCNC(C)Cc2ccc(C(=O)Nc3ccc(CC(C)NCCc4cccc(Cl)c4)cc3)cc2)cc1 (stereo unspecified) | 2.17 | -1.77 | 0.98
67 | O=C(Nc1ccc(I)cc1)N1CCc2sccc2C1CN1CCCCC1 (stereo unspecified) | 12.2 | 9.79 | 10.5
68 | COCCCNc1nc2cc(OC)c(OC)cc2c2nc(-c3ccccc3)nn12 | 2.53 | 1.16 | 0.85
69 | COc1cc2nc(NCCc3ccccc3)nc(NC(C)c3ccccc3)c2cc1OC (stereo unspecified) | 7.18 | 6.76 | 3.19
70 | Cc1ccc(S(=O)(=O)N(CCCNCc2cccc(O)c2)c2ccccc2)cc1 | 9.85 | 6.1 | 7.86
71 | O=C(NCCCCN1CCC2c3cccc(O)c3CCC21)c1ccc(-c2ccccc2)cc1 (stereo unspecified) | 6.05 | 5.38 | 3.69
72 | Cc1cccc2nc(-c3ccc(-c4cccc(CN5CCN(CCO)CC5)c4)cc3)[nH]c12 | 7.34 | 4.65 | 4.22
